Reference: PubChem BioAssay (NCATS)
“And” between values parts separate entries of the source, which are not always exact repeats. Equal entries are not always repeated. Inconclusive results are not listed. A number with no mark means an inactive call. The source made the active and inactive calls. Calls follow the shape of the dose curve; as a rule, active = well fitted activation curve with a large enough effect; inconclusive = small, poorly fitted or top-dose-only effect; inactive = no such curve, though single readings can be large or run the other way. Non-standard residues stand in square brackets, D forms with d. Residues, ends and D or L forms follow the SMILES beside them. pGlu = O=C1CC[C@@H](C(=O)O)N1

Each compound was assayed against Cellular tumor antigen p53 (Homo sapiens) (UniProt P04637) (assay: Primary qHTS for small molecule compounds that upregulate eGFP-tagged delta133p53alpha (in N-terminal) cells. (AID 2060322; also: nearly all actives have a fitted effect of over 75% in size;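 as to activation: series mostly up to about 56 µM; 0% = DMSO vehicle and 100% = reference activator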)). Details: NCI-H358 eGFP-delta133p53alpha fluorescence, 24 h; activation: stronger effect = higher value.
Cellular tumor antigen p53 (Homo sapiens), sequence (P04637 whole entry, looked up): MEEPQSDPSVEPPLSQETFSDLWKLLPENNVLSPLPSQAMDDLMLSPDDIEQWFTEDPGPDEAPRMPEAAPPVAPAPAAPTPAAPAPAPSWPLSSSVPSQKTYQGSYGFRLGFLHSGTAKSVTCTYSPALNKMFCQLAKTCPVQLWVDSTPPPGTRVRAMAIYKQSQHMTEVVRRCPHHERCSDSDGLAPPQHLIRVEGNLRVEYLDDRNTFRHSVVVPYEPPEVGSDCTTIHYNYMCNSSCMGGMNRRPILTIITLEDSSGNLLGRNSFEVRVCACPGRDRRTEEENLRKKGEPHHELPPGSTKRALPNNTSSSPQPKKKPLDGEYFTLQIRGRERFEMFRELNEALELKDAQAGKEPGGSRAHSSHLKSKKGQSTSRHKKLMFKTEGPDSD
Outline: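 NCI-H358 cells pre-induced 24 h with 10 ng/ml doxycycline to express N-terminal eGFP-delta133p53alpha, then dosed 24 h at 37C without doxycycline; fixed, Hoechst-stained, GFP intensity by laser scanning cytometry, normalized to DMSO (0%) and 57.5 uM 5-azacytidine (100%).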
Potency is read from the fitted curve at half-maximal effect.

Row | SMILES | activation | Potency
1 | CN(C)CCOC(c1ccccc1)c1ccc(Br)cc1 (stereo not given) | -6.21% | –
2 | CN1C(=O)c2ccccc2C1=O | 7.53% | –
3 | CCOC1OC(=O)C[C@H]1NC(=O)[C@@H]1CCCN1C(=O)[C@@H](NC(=O)c1ccc(N)c(Cl)c1)C(C)(C)C (stereo not given in full) | 110% | –
4 | Nc1cccc2c1CN(C1CCC(=O)NC1=O)C2=O (stereo not given) | 21.6% and -10.9% | –
5 | CC(=O)N1CCN(c2ccc(O)cc2)CC1 | -15.3% | –
6 | CC(C)(C)[C@H](NC(=O)c1ccc(N)c(Cl)c1)C(=O)N1CCC[C@@H]1C(=O)N[C@H](C#N)CC(=O)O | -1.07% | –
7 | CC1CCc2c(N3CCC(O)CC3)c(F)cc3c(=O)c(C(=O)O)cn1c23 (stereo not given) | 5.02% | –
8 | NS(=O)(=O)c1ccc(Cl)c(S(N)(=O)=O)c1 | -10% | –
9 | Cc1ccc(C(=O)NCCCCCC(=O)Nc2ccccc2N)cc1 | 11.2% | –
10 | CC(=O)N[C@H]1[C@@H]([C@H](O)[C@H](O)CO)OC(C(=O)O)=C[C@@H]1N=C(N)N | -10.7% | –
11 | Oc1ccccc1C=NCc1ccccc1 | -19.2% | –
12 | O=C(Nc1ccc(Cl)c(Cl)c1)C1CC1 | -7.53% | –
13 | O=S(=O)(O)c1ccc(O)cc1 | 5.08% | –
14 | O=C1c2c(O)cc(O)cc2O[C@H](c2cc(O)c(O)c(O)c2)[C@H]1O | -0.847% | –
15 | CC(=O)O[C@]1(C(C)=O)CC[C@H]2[C@@H]3C=C(C)C4=CC(=O)CC[C@]4(C)[C@@H]3CC[C@@]21C | -16.9% | –
16 | CN(C)CCN(Cc1ccccc1)c1ccccn1 | 24.3% | –
17 | Cc1c(Nc2ncccc2C(=O)O)cccc1C(F)(F)F | -5.08% | –
18 | CCCCNC(=O)NS(=O)(=O)c1ccc(N)cc1 | -14.2% | –
19 | CC(C)(C)NCC(O)COc1cccc2c1CCC(=O)N2 (stereo not given) | 28.5% | –
20 | C#C[C@]1(O)CC[C@H]2[C@@H]3CCC4=CC(=O)CC[C@@H]4[C@H]3CC[C@@]21C | 7.34% | –

Row | SMILES | activation | Potency
21 | CCC(CN)=C(c1ccccc1)c1ccccc1 | -4.18% | –
22 | CC(C)(C)NCC(O)COc1cccc2c1C[C@H](O)[C@H](O)C2 (stereo not given in full) | 0% | –
23 | CCNC(=O)Nc1ccc(Oc2ncnc(N)c2C=NOC)cc1Cl | -10.2% | –
24 | CCOC(=O)[C@H](CCc1ccccc1)N[C@@H](C)C(=O)N1Cc2cc(OC)c(OC)cc2C[C@H]1C(=O)O | -5.86% | –
25 | CC(C)CCOC(=O)c1ccc(N(C)C)cc1 | 6.69% | –
26 | COc1ccnc2[nH]cc(C(=O)C(=O)N3CCN(C(=O)c4ccccc4)C[C@@H]3C)c12 | 3.59% | –
27 | C[C@]1(Cn2ccnn2)[C@H](C(=O)O)N2C(=O)C[C@H]2S1(=O)=O | -22.6% | –
28 | CCNC(=O)[C@@H]1CCCN1C(=O)[C@H](CCCN=C(N)N)NC(=O)[C@H](CC(C)C)NC(=O)CNC(=O)[C@H](Cc1ccc(O)cc1)NC(=O)[C@H](CO)NC(=O)[C@H](Cc1c[nH]c2ccccc12)NC(=O)[C@H](Cc1cnc[nH]1)NC(=O)[C@@H]1CCC(=O)N1 ([pGlu]HWSYGLRP-NHEt) | 5.86% | –
29 | CN(C)C(=S)SC(=S)N(C)C | – | 21.9 µM (active)
30 | Cc1sccc1Br | 7.53% | –
31 | O=C(c1ccccc1)c1ccccc1 | 16.4% | –
32 | C#C[C@]1(O)CC[C@@H]2[C@@H]3CCC4=CC(=O)CC[C@@H]4[C@H]3CC[C@@]21CC | 25.3% | –
33 | N#CSCC(=O)O | 1.69% | –
34 | Nc1cccc(-c2csc(NC(=O)CCCCCCC(=O)NO)n2)c1 | 139% | –
35 | NC(=O)CC[C@@H](N)C(=O)O | 1.69% | –
36 | OCC(O)CS (stereo not given) | -8.47% | –
37 | Cc1onc(-c2ccccc2)c1C(=O)N[C@@H]1C(=O)N2[C@@H](C(=O)O)C(C)(C)S[C@@H]12 | -7.66% | –
38 | CCCSc1ccc2nc(NC(=O)OC)[nH]c2c1 | 6.69% | –
39 | O=C(CO)[C@@H](O)[C@H](O)[C@@H](O)CO | -15.9% | –
40 | O=C(O)[C@@H](O)[C@H](O)[C@H](O)[C@@H](O)C(=O)O | -1.67% | –
